Results as given in the supplement of paper PMC6555819.

Columns and labels:
Experiment in all cases: PBM binding z-score (relative to random genomic background probes); higher = stronger binding; sequences stand for … in GC…GCGATTGACAGCGTAGAATGAAGG
[1] = tested on: FXR:RXRa (NR concentration 270 nM, RXRa partner concentration 90 nM)
Summary of the method: (§1)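 Ligand-free nuclear receptor dimers were bound for 1 h to custom Agilent 4×180K protein-binding microarrays. Detection used antibodies against each partner (one per run). Binding z-scores rest on regression-normalized fluorescence, with random background probes as the reference.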

[2] = tested on: LXRa:RXRa (NR concentration 270 nM, RXRa partner concentration 90 nM)
Summary of the method: as §1

[3] = tested on: LXRa homodimer (NR concentration 270 nM)
Summary of the method: as §1

[4] = tested on: LXRb homodimer (NR concentration 270 nM)
Summary of the method: as §1

[5] = tested on: PPARa:RXRa (NR concentration 270 nM, RXRa partner concentration 90 nM)
Summary of the method: as §1

[6] = tested on: PPARg:RXRa (NR concentration 180 nM, RXRa partner concentration 90 nM)
Summary of the method: as §1

[7] = tested on: PPARg:RXRa 270nM:90nM, anti-RXR (NR concentration 270 nM, RXRa partner concentration 90 nM)
Summary of the method: as §1

[8] = tested on: PPARg:RXRa 30nM:10nM, anti-RXR (NR concentration 30 nM, RXRa partner concentration 10 nM)
Summary of the method: as §1

[9] = tested on: PPARg:RXRa 90nM:30nM, anti-RXR (NR concentration 90 nM, RXRa partner concentration 30 nM)
Summary of the method: as §1

[10] = tested on: PPARg:RXRa DBDmut IVT, anti-RXR (DBD mutation: RXRa K156A/R161A, NR concentration 270 nM, RXRa partner concentration 90 nM)
Summary of the method: as §1

[11] = tested on: PPARg:RXRa IVT, anti-PPARg (NR concentration 270 nM, RXRa partner concentration 90 nM)
Summary of the method: as §1

[12] = tested on: PPARg DBDmut:RXRa IVT, anti-PPARg (DBD mutation: PPARg1 K132A/R137A, NR concentration 270 nM, RXRa partner concentration 90 nM)
Summary of the method: as §1

[13] = tested on: PPARg DBDmut IVT, anti-PPARg (DBD mutation: PPARg1 K132A/R137A, NR concentration 270 nM)
Summary of the method: as §1

[14] = tested on: PPARg homodimer (NR concentration 180 nM)
Summary of the method: as §1

[15] = tested on: PXR:RXRa (NR concentration 270 nM, RXRa partner concentration 90 nM)
Summary of the method: as §1

[16] = tested on: PXR homodimer (NR concentration 270 nM)
Summary of the method: as §1

[17] = tested on: RARa:RXR (NR concentration 270 nM, RXRa partner concentration 90 nM)
Summary of the method: as §1

[18] = tested on: RARa homodimer (NR concentration 270 nM)
Summary of the method: as §1

[19] = tested on: RARb:RXRa (NR concentration 270 nM, RXRa partner concentration 90 nM)
Summary of the method: as §1

Sequence	PBM binding z-score [1]	PBM binding z-score [2]	PBM binding z-score [3]	PBM binding z-score [4]	PBM binding z-score [5]	PBM binding z-score [6]	PBM binding z-score [7]	PBM binding z-score [8]	PBM binding z-score [9]	PBM binding z-score [10]	PBM binding z-score [11]	PBM binding z-score [12]	PBM binding z-score [13]	PBM binding z-score [14]	PBM binding z-score [15]	PBM binding z-score [16]	PBM binding z-score [17]	PBM binding z-score [18]	PBM binding z-score [19]
CGTCCAAGGTAAATGCTAGGTCAGTGAAAGCATT	0.57	1.38	0.935	-0.419	0.673	-0.228	-0.117	-0.486	-0.493	0.714	0.881	-1.05	-0.95	0.424	0.128	-0.305	0.803	-0.343	1.61
ACTCGGAGGACAAAGGTGAGAGCTACGCCAGTGA	0.567	0.58	-0.14	-0.434	2.81	4.53	5.16	3.49	5.42	0.595	2.19	-0.781	-0.86	0.6	0.477	-0.385	1.24	-0.258	2.37
CCTTACGGGTCACTCAAGGTTATAGCATCGGAGT	5.96	7.83	3.32	-0.133	4.73	3.97	4.48	1.55	3.36	2.86	3.83	1.98	1.29	3.87	6.13	1.3	4.95	0.631	4.07
ATGGAAAGGTCGTGAGGTGAGTATACAGAAAGGC	5.97	4.01	0.412	1.01	5.3	4.74	4.66	1.89	3.12	0.309	2.67	0.977	1.59	2.23	3.42	1.13	4.64	1.17	4.41
ACTAGTTGGTCAGCTGAGGTAACACACAATTCGG	1.15	-0.066	0.00608	0.472	0.41	0.76	0.156	0.214	-0.00453	1.07	1.11	0.194	0.609	0.0938	0.509	-0.174	1.3	-0.362	1.03
ACTCGGAGGACAAAGGTCAGAACTACGCCAGTGA	3.87	4.07	1.47	1.03	4.61	7.34	7.11	4.87	7.69	0.613	3.35	0.492	-0.388	4.36	3.9	0.428	4.98	2.66	4.04
CCTACTGGGCCACTCAGAGGTCATTGATCATATG	2.81	4.09	4.52	0.238	3.98	3.57	3.49	1.52	2.96	5.13	5.18	-0.186	-0.561	1.94	5.1	1.83	4.46	0.374	3.28
TTACCAAGGTGAACTGAGGTCGTTGATCCAACTC	3.33	4.31	1.34	-0.359	3.46	2.14	2.3	0.857	1.7	2.89	3.47	0.972	0.996	1.32	6.12	1.94	3.7	-0.75	2.43
